Assay results from publication PMC4336329 (PLoS ONE, 2015).
The campaign covered roughly 310,000 compounds. About 14,000 (4.5%) showed an effect of 50% or more. Effects have a minus sign here. The entries come from a sample that favours strong results as a whole.

target: human ether-à-go-go-related gene (hERG) potassium channel (human, UniProt Q12809); test: primary screen, population patch clamp on CHO cells stably expressing hERG; higher = less effect of the substance
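Note: peak tail current of the secondary pulse compared with the same well before compound.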

Sequence of human ether-à-go-go-related gene (hERG) potassium channel (Q12809 whole entry, looked up): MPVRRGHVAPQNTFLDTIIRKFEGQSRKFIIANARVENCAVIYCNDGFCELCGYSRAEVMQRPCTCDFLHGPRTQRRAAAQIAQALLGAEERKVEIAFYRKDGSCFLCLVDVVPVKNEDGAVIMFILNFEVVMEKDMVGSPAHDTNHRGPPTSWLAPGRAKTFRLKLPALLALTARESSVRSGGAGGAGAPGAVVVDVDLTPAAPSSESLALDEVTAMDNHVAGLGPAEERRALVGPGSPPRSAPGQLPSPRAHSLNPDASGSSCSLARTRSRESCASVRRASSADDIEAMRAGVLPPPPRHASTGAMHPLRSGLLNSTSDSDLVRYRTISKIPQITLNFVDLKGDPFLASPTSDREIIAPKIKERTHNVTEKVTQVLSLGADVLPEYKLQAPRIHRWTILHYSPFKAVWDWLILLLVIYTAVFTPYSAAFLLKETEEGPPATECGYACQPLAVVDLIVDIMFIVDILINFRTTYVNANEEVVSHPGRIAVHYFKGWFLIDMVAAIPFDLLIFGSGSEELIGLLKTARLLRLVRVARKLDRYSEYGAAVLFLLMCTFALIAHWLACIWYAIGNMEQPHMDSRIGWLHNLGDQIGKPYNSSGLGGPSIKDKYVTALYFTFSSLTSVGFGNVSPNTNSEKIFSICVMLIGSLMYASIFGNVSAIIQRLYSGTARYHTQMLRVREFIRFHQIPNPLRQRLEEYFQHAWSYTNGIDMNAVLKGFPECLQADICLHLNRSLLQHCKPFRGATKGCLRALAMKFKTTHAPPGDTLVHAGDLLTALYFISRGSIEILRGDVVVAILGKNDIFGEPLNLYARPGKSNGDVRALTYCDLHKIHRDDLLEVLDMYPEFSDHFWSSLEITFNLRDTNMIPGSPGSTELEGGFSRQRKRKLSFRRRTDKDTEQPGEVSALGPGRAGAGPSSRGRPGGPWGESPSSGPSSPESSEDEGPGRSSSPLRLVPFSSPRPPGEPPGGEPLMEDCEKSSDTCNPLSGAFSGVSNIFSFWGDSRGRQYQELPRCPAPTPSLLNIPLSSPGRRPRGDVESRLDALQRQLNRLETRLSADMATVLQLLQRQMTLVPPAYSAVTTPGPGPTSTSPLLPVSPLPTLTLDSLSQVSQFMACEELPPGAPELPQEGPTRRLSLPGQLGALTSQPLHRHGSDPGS

SMILES | hERG current change (%, negative = inhibition) at 10uM
CCn1c(SCC(=O)Nc2ccc(NC(C)=O)cc2)nc2c1c(=O)n(C)c(=O)n2C | 24.7%
O=C1CCC(=O)N1CC(=O)N1c2ccccc2Sc2ccccc21 | 3.19%
FC(F)Oc1ccc(NC(=S)Nc2ccc3cn[nH]c3c2)cc1 | -79.5%
COc1ccc(CC(=O)Nc2c(C(=O)N3CCN(c4ncccn4)CC3)oc3ccccc23)cc1 | -63.7%
CCOC(=O)c1c(C)n(-c2ccc(F)cc2)c2ccc(O)cc12 | 16.4%
COc1ccc(C(=O)NCc2ccccc2CN2CCCC2)cc1S(=O)(=O)Nc1ccc(C)cc1 | -57.9%
CC(C)CN1CCC(=O)N(CCSc2ccccc2)CC1 | -15.4%
COc1ccc(C(N)=O)cc1NC(=O)c1cccc(F)c1 | 18.9%
O=C(c1ccc(Cl)cc1)C1CCCN(Cc2cccn2-c2cccnc2)C1 (centres unmarked) | -42%
C/C=C(/C)C(=O)OC1c2c(ccc3ccc(=O)oc23)OC(C)(C)C1OC(=O)/C(C)=C\C (centres unmarked) | -12.3%
Cn1ccnc1/C(=N\NC(=O)c1ccccc1)c1cccc([N+](=O)[O-])c1 | -68.6%
CC(=O)c1ccc(Oc2cc(C)nc(N3CCOCC3)n2)cc1 | -13.3%
CCOc1ccc(-c2nnc(N3CCOCC3)c3ccccc23)cc1 | -69.6%
COc1ccccc1CC(=O)Nc1ccc(S(=O)(=O)N2CCN(C)CC2)cc1 | 14.4%
O=C(Cn1c2c(c(=O)n3ncnc13)CCC2)N/N=C/c1cccs1 | 0.665%
CCOC(=O)N1CCC(NC(=O)c2ccc3c(=O)n4c(nc3c2)CCCC4)CC1 | 12%
CCN(CC)CCCNC(=O)Cn1cnc2sc(C)c(S(=O)(=O)N3CCC(C)CC3)c2c1=O | 11.1%
COC(=O)C1=C(C)N(Cc2ccccc2)C(=NCCCCO)N[C@H]1c1ccccc1 | -53.2%
CC(C)(C)c1ccc(OC(=O)N2CCOCC2)cc1 | 14%
Oc1ccccc1/C=N/N1CCCCC1 | 6.81%
CCOC(=O)c1cnc2c(Cl)cccc2c1NCCN(C)C.Cl | -25.6%
CCn1c(NCc2ccc(OC)cc2)nc2ccccc21 | -21.7%
COc1cccc(C(=O)C2CCCN(Cc3cccc(C)n3)C2)c1 (centres unmarked) | -53.4%
Clc1c(-c2nnc3n2CCC3)sc2ccccc12 | 10.4%
COC(=O)C1(Cc2cc(-c3ccc(Cl)cc3)no2)CCN(C(=O)OC(C)(C)C)CC1 | -22.8%
COc1ccc(Cc2nnc(SCc3nc4ccccc4c(=O)[nH]3)n2C)cc1 | -11.9%
Cc1ccc(C)c(-n2c(Cc3cc(=O)[nH]c(=O)[nH]3)nnc2SCC(=O)NCc2ccco2)c1 | 4.83%

SMILES | hERG current change (%, negative = inhibition) at 10uM
CCCCCC(=O)N1CCN(S(=O)(=O)c2ccc3c(c2)OCCO3)CC1 | -61%
COc1ccccc1-c1cc(C(=O)NCCc2ccccc2)no1 | 5.18%
C/C=C(\C)C(=O)NCCN1C2=NC[C@@H](C)N2C[C@H]1Cc1ccc(O)cc1 | 12.9%
Cc1cc(/N=C/C=C2\N(C)c3ccccc3C2(C)C)n(CCC#N)n1 | -29.8%
c1ccc2c(c1)nc(NCc1ccc3c(c1)OCO3)n2CCN1CCOCC1 | -66.8%
CC(=O)c1ccccc1C(=O)N(C)C1CCCN(Cc2ccccc2F)C1 (centres unmarked) | 15.2%
COc1ccc(Cl)c2sc(N(CCN(C)C)C(=O)c3ccc4c(c3)OCCO4)nc12.Cl | -29.2%
CCOC(=O)c1c(NC(=O)c2nn(CC)cc2Br)sc2c1CCCCC2 | 8.6%
COc1ccc(CN(C(=O)c2cccs2)C(C(=O)NC2CCCCC2)c2ccc3ncccc3c2)cc1 (centres unmarked) | -47.9%
O=C(COc1ccccc1)NC1CCSc2ccccc21 (centres unmarked) | 0.0355%
Cc1c(C(=O)NCCc2ccccc2)oc2ccccc12 | 1.98%
Cc1nnc2ccc(-c3ccc(NC(=O)c4ccc(Cl)nc4)cc3)nn12 | -15%
Br.C1=C(c2ccco2)N2CCN=C2S1 | 1.91%
CN(C)CCNc1ccc(-c2nn(C)c(=O)c3ccccc23)cc1[N+](=O)[O-] | -1.47%
O=C(NCc1ccccc1)C1CCN(S(=O)(=O)c2ccc(Cl)cc2)CC1 | 3.16%
CN1CCN(CCCNC(=O)C2CCN(c3nnc(-n4cccc4)s3)CC2)CC1 | 20.2%
COc1ccc(CN2CCC(N3CC(C)OC(C)C3)CC2)c(OC)c1.O=C(O)C(=O)O (centres unmarked) | -1.98%
COc1ccc(CN2C(=O)C(C)S/C2=N/N=C/c2ccco2)cc1 (centres unmarked) | 6.37%
Cn1c(CN2CCCC2)nc2cc(NC(=O)COc3ccc([N+](=O)[O-])cc3)ccc21 | -38.6%
CN(/N=C/Cc1nnnn1-c1ccc(Cl)cc1)c1ccccc1 | -7.54%
CCN(CC)CCNC(C(=O)Nc1ccc([N+](=O)[O-])cc1Br)c1ccccc1 (centres unmarked) | -77%
COc1ccc(CN2CCN(CC(=O)Nc3ccccc3C(=O)NC3CC3)CC2)cc1F | -91.3%
Cc1ccc(NC(=S)NC2CC3CCCC(C2)N3Cc2cccs2)cc1 (centres unmarked) | -56.5%
CCOC(=O)c1sc2nc(C)nc(NCc3ccc(F)cc3)c2c1C | 17.2%
COc1ccc(/C=C2\C(=O)NCC(=O)N2Cc2ccccc2)cc1 | 4.69%
CCOc1ccc(C(N)=O)cc1OC | 6.13%
